SMILES strings stand for the structures. The campaign covered roughly 310,000 compounds. About 14,000 (4.5%) showed an effect of 50% or more. The effect is printed as a negative number. The list comes from a sample in which strong results are over-represented; it also holds similar structures and randomly drawn compounds.
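Note: peak tail current of the secondary pulse compared with the same well before compound.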

Sequence of human ether-à-go-go-related gene (hERG) potassium channel (Q12809 whole entry, looked up): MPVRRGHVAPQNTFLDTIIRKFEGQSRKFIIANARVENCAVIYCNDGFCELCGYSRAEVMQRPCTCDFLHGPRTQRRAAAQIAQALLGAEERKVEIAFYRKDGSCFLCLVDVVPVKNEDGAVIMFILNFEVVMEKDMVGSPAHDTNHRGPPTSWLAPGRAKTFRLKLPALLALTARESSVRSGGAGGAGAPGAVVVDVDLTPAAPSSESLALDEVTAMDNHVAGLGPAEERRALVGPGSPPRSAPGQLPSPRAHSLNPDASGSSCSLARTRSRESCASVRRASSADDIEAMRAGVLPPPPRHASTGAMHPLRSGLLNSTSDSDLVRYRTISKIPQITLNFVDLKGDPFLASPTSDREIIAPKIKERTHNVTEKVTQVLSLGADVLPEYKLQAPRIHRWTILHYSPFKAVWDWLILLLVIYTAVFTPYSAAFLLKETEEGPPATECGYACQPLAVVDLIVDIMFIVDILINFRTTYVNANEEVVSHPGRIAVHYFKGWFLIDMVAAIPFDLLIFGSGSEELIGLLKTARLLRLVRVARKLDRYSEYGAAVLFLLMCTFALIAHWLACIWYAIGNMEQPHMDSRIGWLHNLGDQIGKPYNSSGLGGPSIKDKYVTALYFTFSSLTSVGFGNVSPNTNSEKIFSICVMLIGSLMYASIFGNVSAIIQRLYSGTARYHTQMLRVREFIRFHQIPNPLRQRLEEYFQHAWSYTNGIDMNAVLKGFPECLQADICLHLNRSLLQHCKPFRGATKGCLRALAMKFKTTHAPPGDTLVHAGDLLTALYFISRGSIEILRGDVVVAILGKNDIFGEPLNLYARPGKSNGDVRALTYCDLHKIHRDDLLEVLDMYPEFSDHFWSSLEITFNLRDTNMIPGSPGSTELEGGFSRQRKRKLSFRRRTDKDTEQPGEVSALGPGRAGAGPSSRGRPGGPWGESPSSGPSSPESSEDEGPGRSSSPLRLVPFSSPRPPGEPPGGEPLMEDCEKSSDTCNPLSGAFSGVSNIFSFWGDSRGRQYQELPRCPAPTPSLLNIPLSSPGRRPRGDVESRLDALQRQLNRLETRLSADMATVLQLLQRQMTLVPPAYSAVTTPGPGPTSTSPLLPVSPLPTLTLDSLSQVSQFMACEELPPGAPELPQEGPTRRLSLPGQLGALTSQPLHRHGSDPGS

This test concerns the target human ether-à-go-go-related gene (hERG) potassium channel (human, UniProt Q12809). Nature of the test: primary screen, population patch clamp on CHO cells stably expressing hERG; higher = less effect of the substance.
As to `Cn1c2ccccc2c2ncn(CCCN3CCOCC3)c(=O)c21`, the “hERG current change (%, negative = inhibition) at 10uM” value is listed as -16.6%.
On to `CCCCN1Cc2c(nc3cc(-c4ccccc4)[nH]n3c2=O)C1=O`, for which the “hERG current change (%, negative = inhibition) at 10uM” value is given as 6.51%.
Under `Cc1cc(N2CCOCC2)nc2ccc(NC(=S)NCCC(C)C)cc12` stands -64.1%; under `CC(=O)Nc1nc(NC(=O)/C=C/c2ccccc2)n(-c2ccccc2)n1`, -1.34%; under `CCOCCCN(C(=O)c1snc(C(N)=O)c1N)C(C(=O)NCCC(C)C)c1ccc(F)cc1` (stereo not shown), -23.6%.
For `CCCOC(=O)CCCCCCCCC(O)CN1CCCCC1.Cl` (stereo not shown), the “hERG current change (%, negative = inhibition) at 10uM” value was found to be -30%.
With `CCCN1CCN(CC(=O)Nc2nc3ccccc3s2)CC1`, the “hERG current change (%, negative = inhibition) at 10uM” value is -49.9%.
In the case of `CCN(CC)CCn1c(NCc2cccc(OC)c2)nc2ccccc21.Cl`, the “hERG current change (%, negative = inhibition) at 10uM” value is -57.8%.
Under `Cl.O=C(Nc1ccc(C(=O)OC[C@@H]2CCCN3CCCC[C@H]23)cc1)c1cccc(Br)c1` stands -69.3%; under `COC(=O)C1=C(C(=O)OC)[C@@H]2N(C)c3ccc(OC)cc3[C@@]23C[C@@H](C(=O)OC)N(C(=O)c2ccco2)C3=N1`, -50.6%; under `CCOc1cc(N2CCOCC2)c(OCC)cc1NC(=O)CCS(=O)(=O)c1ccc(Cl)cc1`, -35.5%.
As to `CC(Oc1ccccc1)C(=O)N=C1SC2CS(=O)(=O)CC2N1Cc1ccc(F)cc1` (stereo not shown), the “hERG current change (%, negative = inhibition) at 10uM” value was -24.6%.
With `Cc1ccc(N2CCN(CCc3nc4cc(NS(C)(=O)=O)ccc4n3C)CC2)cc1`, the “hERG current change (%, negative = inhibition) at 10uM” value is reported as -59.8%.
On to `COc1ccc(N2CCN(C(=O)c3oc4ccccc4c3C)CC2)cc1`, for which the “hERG current change (%, negative = inhibition) at 10uM” value is -31.9%.
As to `O=C(N/N=C/c1ccc[nH]1)c1ccc(COc2cccc3cccnc23)cc1`, the “hERG current change (%, negative = inhibition) at 10uM” value was -58.3%.
Turning to `COc1cc(NS(=O)(=O)c2ccc(NC(=S)NC(=O)c3sc4ccccc4c3Cl)cc2)ncn1`, the “hERG current change (%, negative = inhibition) at 10uM” value is given as 16.3%.
As for `S=c1[nH]nc(CSCc2ccccc2Cl)n1-c1ccccc1`, the “hERG current change (%, negative = inhibition) at 10uM” value is reported as 0.868%.
Consider `CC(C)C[C@@H](CO)N1CCN(Cc2cccnc2)CCC1=O`, for which the “hERG current change (%, negative = inhibition) at 10uM” value is on record as 3.69%.
As for `C/C(=N\NC(=O)c1csc(C)c1C)c1ccc(Cl)s1`, the “hERG current change (%, negative = inhibition) at 10uM” value is -0.674%.
Under `Cn1c(CS(=O)Cc2c(Cl)cccc2Cl)nnc1SCc1ccc(Cl)cc1` (stereo not shown) stands -56.2%; under `CN(c1ccccc1)S(=O)(=O)c1cc(C(=O)OCC(=O)N2CCN(C(=O)c3ccco3)CC2)ccc1Cl`, -68.3%; under `Cc1ccc(C2C(C#N)=C(N)OC3=C2C(=O)CC(C)(C)C3)s1` (stereo not shown), -4.59%.
For the compound `CCOC(=O)C1=C(C)NC(SC)=C(C#N)C1CC(C)C` (stereo not shown), the “hERG current change (%, negative = inhibition) at 10uM” value is -12.3%.
Consider `O=C(O)C1CSC(c2ccccc2Cl)N1C(=O)c1ccc(Cl)cc1` (stereo not shown), for which the “hERG current change (%, negative = inhibition) at 10uM” value is on record as 14.9%.
`COc1ccc(NC(=O)c2ccccc2OCc2c(C)noc2C)cc1OC`: the “hERG current change (%, negative = inhibition) at 10uM” value was -37.5%.
For `COc1ccc(C(C)=O)cc1CN1CC=C(c2ccccc2)CC1`, the “hERG current change (%, negative = inhibition) at 10uM” value is -17%.
On to `CCS(=O)(=O)c1ccc(-c2cccc(NC(=O)COc3ccccc3)c2)nn1`, for which the “hERG current change (%, negative = inhibition) at 10uM” value stood at 6.57%.
As to `N/C(=N\OC(=O)c1ccccc1)c1ccccn1`, the “hERG current change (%, negative = inhibition) at 10uM” value is 12.9%.
Under `CCOC(=O)C1CCN(C(=O)/C=C/c2ccccc2)CC1` stands -16.8%; under `CCOC(=O)C1(Cc2cccc(F)c2)CCN(Cc2cnn(CC)c2)CC1`, -32.2%.
With `Cc1cc(C)cc(N2CC(C)Cn3c2nc2c3c(=O)[nH]c(=O)n2C)c1` (stereo not shown), the “hERG current change (%, negative = inhibition) at 10uM” value was -2.03%.
Take `Cc1ccccc1CN1CCN(CC2CC2)CC1CCO` (stereo not shown): the “hERG current change (%, negative = inhibition) at 10uM” value turned out to be -4.79%.
`N#C/C(=C\c1ccc(F)c(Cl)c1)S(=O)(=O)c1ccccn1`: the “hERG current change (%, negative = inhibition) at 10uM” value is reported as -6.64%.
Turning to `CCCc1c(C)nc(N2CCN(c3ccccc3OC)CC2)[nH]c1=O`, the “hERG current change (%, negative = inhibition) at 10uM” value is given as 25.2%.
Under `COc1ccc(CCNc2ccc(C(CC(N)=O)NC(=O)Cc3cccc4ccccc34)cc2[N+](=O)[O-])cc1` (stereo not shown) stands 4.29%.
Under `C=CCn1c(SCCC#N)nnc1-c1ccncc1` stands -4.28%; under `Cc1ccc(S(=O)(=O)N2CCOCC2)cc1C(=O)N1CC(C)OC(C)C1` (stereo not shown), 15.1%.
Take `CC(=O)N1c2ccc(S(=O)(=O)N3CCCC3C(=O)NCc3ccccc3Cl)cc2CC1C` (stereo not shown): the “hERG current change (%, negative = inhibition) at 10uM” value turned out to be -40%.
In the case of `CCOC(=O)C1CCN(C(=O)CSc2n[nH]c(=O)[nH]c2=O)CC1`, the “hERG current change (%, negative = inhibition) at 10uM” value is 7.16%.
For `COc1ccc(N2CCN(C(=O)CNC(=O)c3cccs3)CC2)cc1`, the “hERG current change (%, negative = inhibition) at 10uM” value is on record as 10.9%.
As to `COc1cccc(/C(O)=C2/C(=O)C(=O)N(Cc3ccco3)C2c2ccncc2)c1` (stereo not shown), the “hERG current change (%, negative = inhibition) at 10uM” value was 15.2%.
Regarding `Cc1c(N2C(=O)c3ccc(F)cc3C2=O)c(=O)n(-c2ccccc2)n1C`, the “hERG current change (%, negative = inhibition) at 10uM” value came out at 13.6%.
Regarding `COc1ccccc1CCNC(=O)CCC(=O)N1CC2C[C@@H](C1)Cn1c2cccc1=O`, the “hERG current change (%, negative = inhibition) at 10uM” value is reported as 6.31%.

These data come from PMC4336329 (PLoS ONE, 2015).
